Screening results from PubChem.
HPGD inh: blocks human HPGD enzyme activity. P15428. 150,000 tested, 4.3% active. purified HPGD, NADH fluorescence kinetic, PGE2 substrate. Potency, µM, for the others: top-dose activity change, negative = inhibition, usual class: inhibitors; further: potency means the concentration at half of the fitted maximal effect
Target sequence (P15428 whole entry, looked up): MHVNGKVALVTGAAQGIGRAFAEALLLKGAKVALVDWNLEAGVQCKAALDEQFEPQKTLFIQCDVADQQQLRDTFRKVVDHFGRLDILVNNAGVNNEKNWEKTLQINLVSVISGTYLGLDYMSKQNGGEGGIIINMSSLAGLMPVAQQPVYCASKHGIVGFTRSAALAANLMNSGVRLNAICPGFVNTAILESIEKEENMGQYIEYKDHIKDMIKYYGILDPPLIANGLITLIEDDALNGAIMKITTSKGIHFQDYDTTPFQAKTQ
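20 nM HPGD preincubated 15 min at room temperature with compound in 50 mM Tris-HCl pH 8, 0.01% Tween 20. Started with 1 mM NAD+ and 30 uM prostaglandin E2; NADH fluorescence (360/450 nm) read 5 times over 30-s intervals, last minus first.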
ALDH1A1 block: inhibitors of human aldehyde dehydrogenase 1A1; Potency, µM (titrated, usually from 75.3 µM), for the others: top-dose activity, negative = inhibition, usual class: inhibitors; P00352; Purified ALDH1A1, NADH fluorescence, propionaldehyde substrate; 220,000 tested, 7.3% active;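 further: potency means the concentration at half of the fitted maximal effect; plate controls were no enzyme wells and a reference inhibitor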
JMJD2E inh: inhibitors of human JMJD2E histone demethylase | Potency, µM (doses to about 57.1 µM), for inactives: at the highest dose activity change, negative = inhibition, hits mostly inhibitors | AID 2147 | JMJD2E catalytic domain, FDH-coupled NADH fluorescence (FDH is formaldehyde dehydrogenase) | 230,000 tested, 1.6% active;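 further: potency means the concentration at half of the fitted maximal effect; 0% = wells with enzyme and -100% = buffer wells without enzyme; nearly all actives have a fitted effect of over 50% in size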
Target sequence (B2RXH2 1-337 limits assumed): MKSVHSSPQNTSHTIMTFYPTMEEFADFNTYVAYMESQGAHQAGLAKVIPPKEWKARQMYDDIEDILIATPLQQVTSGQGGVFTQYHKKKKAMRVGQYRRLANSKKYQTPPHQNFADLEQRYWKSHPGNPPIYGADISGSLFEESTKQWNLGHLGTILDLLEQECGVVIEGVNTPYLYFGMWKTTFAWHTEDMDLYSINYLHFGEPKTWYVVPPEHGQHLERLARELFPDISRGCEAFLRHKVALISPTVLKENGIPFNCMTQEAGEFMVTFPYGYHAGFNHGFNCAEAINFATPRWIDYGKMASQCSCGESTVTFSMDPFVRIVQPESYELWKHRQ
PNC assembly inh: inhibitors of perinucleolar compartment assembly; activity change (PNC), negative = inhibition, % at 10 µM; 140,000 tested, 3.1% active; PC3M PTB-GFP, PNC prevalence imaging, 16 h; hits give low values;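 active means readout at or below -70, meaning at least 70% loss of cells showing the perinucleolar compartment, a nuclear body marking cancer cells; inconclusive means readout between -30 and a set limit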;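 further: plate controls were DMSO wells for no effect and camptothecin positive control wells for full effect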
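Read-out is percentage of cells bearing a perinucleolar compartment, from automated 20x imaging of fixed, Hoechst-stained PC3M PTB-GFP cells. Cells were seeded 4 h, then exposed 16 h to compound (23 nl of library stock) in duplicate plates.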
The depositor's hits bear a star; ? = inconclusive; · = no result given; [ ] = remark or other dose. A selection: hits, their analogues and other compounds. The true share with any hit is near 11%. Unless noted, the call rests on the fitted dose curve; in most records, active means well fitted inhibition curve with a large enough effect (not every such curve was filed as active); inconclusive means small, poorly fitted or top-dose-only effect, or another doubt; inactive means no such curve, though single readings can be large or run the other way. Unless noted, on the % scale 0 is the no-effect control and ±100 the full control effect.

SMILES | HPGD inh | ALDH1A1 block | JMJD2E inh | PNC assembly inh
Fc1ccc(CSc2nnc(-c3cccs3)o2)cc1 | 15.8µM* | -13.9% | 5.3% | ?
O=c1cc(-c2cccc(O)c2)oc2c(O)c(O)ccc12 | 3.16µM* | ? | 7.94µM* | ·
Cc1cccc(NC(=O)C(c2ccccc2Cl)N2CCOCC2)c1 (configuration not stated) | · | 25.1µM* | 8.4% | ·
CCOc1ccc(C(=O)NCC2CCCO2)cc1 (configuration not stated) | 15.8µM* | 5.1% | 16.2% | -1.5
CCOC(=O)C1OC1c1ccccc1 (configuration not stated) | -8.9% | 3.7% | · | ·
Cc1ccc(S(=O)(=O)NC2CCCCC2)c2nsnc12 | -26.9% | 15.8µM* | 1.5% | 24.0
CC(C)NS(=O)(=O)c1ccc(CCC(=O)Nc2ccc3c(c2)OCCO3)cc1 | -4.6% | -2.7% | 3.2% | -7.0
C[C@H](C(=O)c1ccccc1)C(c1ccccc1)N1CCOCC1 (some centres not stated) | -29.3% | ? | · | ·
O=C1Nc2ccc([N+](=O)[O-])cc2C1(O)N1CCCCC1 (configuration not stated) | -5.4% | -11.7% | -4.7% | 7.5
CCOC(=O)Nc1ccc(C(=O)NCC2CCCO2)cc1 (configuration not stated) | 15.8µM* | 0.0% | -13.7% | -1.5
O=C(c1ccc(Cl)s1)N1CCCC1 | 7.94µM* | ? | -6.7% | -18.5
CCN(CC)C(=O)Cn1cnc2sc(C(=O)Nc3cc(OC)c(OC)c(OC)c3)c(C)c2c1=O | -4.4% | -3.3% | 1.2% | -6.9
COC[C@H]1O[C@@H](c2c(OC)cc(OC)cc2OC)[C@H](OC)[C@@H](OC)[C@@H]1OC | -9.6% | 5.7% | 2.1% | ·
CCCN1C(=O)C(O)(CC(=O)c2ccc3c(c2)OCCO3)c2ccccc21 (configuration not stated) | -16.8% | 7.08µM* | -5.3% | ?
COc1ccc(S(=O)(=O)N2CCOCC2)cc1NC(=O)c1cc2c(s1)CCCC2 | ? | 3.98µM* | -1.5% | -0.7
COc1cc(NC(=S)N2CCN(c3ccccn3)CC2)c(OC)cc1Cl | 28.2µM* | ? | 2.0% | 5.2
CCOC(=O)Oc1c(OC)cc(C(=O)O[C@H]2C[C@H]3CN4CCc5c([nH]c6cc(OC)ccc56)[C@@H]4C[C@H]3[C@@H](C(=O)OC)[C@@H]2OC)cc1OC | -13.1% | 2.5%[20.9 µM] | ? | ·
O=C(NNC(=S)Nc1cccc2ccccc12)c1cccc(Br)c1 | -19.8% | 4.47µM* | -27.1% | ?
Cc1ccc(N=C2SC(C(=O)O)CC(=O)N2C)cc1C (configuration not stated) | · | 2.7% | 3.8% | ·
COc1ccc(NC(=O)c2cc3c(s2)CCC3)cc1S(=O)(=O)N1CCOCC1 | -18.8% | 0.562µM* | -2.9% | 21.4
O=C(NCCCN1CCOCC1)c1sc2cc(Cl)ccc2c1Cl | · | 1.2% | -5.3% | ·
COC(=O)Cn1c(CN2CCc3ccccc3C2)nc2c1c(=O)n(C)c(=O)n2C | -7.0% | -4.5% | -22.2% | ?
NC(C(=O)N[C@@H]1C(=O)N2C(C(=O)O)=C(Cl)CS[C@H]12)c1ccccc1 (some centres not stated) | -25.9% | ? | ? | ·
O=C(Nc1nncs1)c1c(F)c(F)c(F)c(F)c1F | 22.4µM* | 17.8µM* | -4.5% | ?
CC1CCC/C(=C\Nc2ccc(C(=O)O)cc2)C1=O (configuration not stated) | · | 14.1µM* | -2.1% | ·
SMILES | HPGD inh | ALDH1A1 block | JMJD2E inh | PNC assembly inh
N#CC(c1ccc(Cl)nn1)c1ccccc1Cl (configuration not stated) | -12.2% | 3.98µM* | -1.9% | 8.5
COc1ccc(C(=O)NCC(=O)N=Nc2c(O)n(C)c3ccccc23)cc1OC | · | · | 0.2% | ·
O=C(O)c1ccc(NC(=S)NC(NC(=O)c2ccco2)C(Cl)(Cl)Cl)cc1 (configuration not stated) | -13.6% | 39.8µM* | 1.8% | ?
CC(C)CC1(C(=O)NCc2cc(F)cc(C(F)(F)F)c2)C=CCN1C(=O)c1ccccc1 (configuration not stated) | -9.5% | 4.4% | -1.5% | 75.0
S=C(NC12CC3CC(CC(C3)C1)C2)N1CCCC1 | -2.1% | -11.8% | 6.2% | 3.0
O=C(CCc1nnc(CCCCc2ccccc2)o1)NCCn1cccn1 | · | -6.0% | 0.1% | ·
CC(OC(=O)c1nsc(Cl)c1Cl)C(=O)NCc1ccco1 (configuration not stated) | -20.0% | 2.5% | 4.8% | -7.8
C=CCn1c(=O)/c(=C2/SC(C)=C(C)N2CC)s/c1=C1/C(=O)N(CC)C(=S)N1c1ccccc1 | -6.6% | -4.9% | 9.3% | ?
CN(CCc1ccc(Cl)c(Cl)c1)CCN1CCCCCC1 | 1.2% | -6.0% | 1.9% | ·
CC(=O)O[C@H]1CC[C@@]2(C)C(=CC[C@@H]3[C@@H]4CC[C@H](c5cc(C(F)(F)F)n(C(C)=O)n5)[C@]4(C)CC[C@@H]32)C1 | -4.8% | 3.8%[13.5 µM] | · | ·
CCOC(=O)c1sc(N(Cc2ccccc2)C(=O)COC(=O)c2ccccc2O)nc1C | 20µM* | -7.3% | -23.9% | -28.7
CCCn1cc(CN2CCC(N3CCC(C(=O)N4CCOCC4)CC3)CC2)c(C)n1 | · | · | 5.5% | ·
CS(=O)(=O)N1CCC2(CC1)CN(Cc1nccs1)C2 | -9.1% | 2.4% | · | ·
O=C(O)CCCC(=O)Nc1ccc(C(=O)N2CCCCC2)c(Cl)c1 | 0.447µM* | -2.5% | -4.2% | ?
CC(C)c1ccc(C(=O)NCCCN(C)C)cc1 | 14.1µM* | 1.7% | -3.5% | ?
O=C(CSc1nnc(SCc2ccccc2)s1)N/N=C/C=C/c1ccccc1[N+](=O)[O-] | -24.4% | -15.2% | 9.1% | ?
N#CC(c1ccccc1)c1ccc(=O)[nH]n1 (configuration not stated) | · | ? | -4.9% | ·
CN(C)c1nc(Cl)nc(N(C#N)CCOc2ccccc2)n1 | · | 14.1µM* | 12.0% | ·
Cc1ccc2cc(CN(C(=O)c3ccco3)c3ccccc3C)c(=O)[nH]c2c1 | -24.3% | 4.47µM* | ? | 43.6
CCOC(=O)Cc1cc(-c2ccc(O)cc2)nc2ccc3ccccc3c12 | -19.5% | ? | ? | ?
COc1ccc(Nc2nc(C)cc(C)c2C(N)=O)cc1 | -3.4% | 3.4% | 1.8% | 17.4
COc1ccc(C(C)=O)cc1CN1C(=O)NC2(CCCCCCC2)C1=O | · | 6.31µM* | 4.6% | ·
Fc1ccc(CSc2nncn2NC/C=C/c2ccccc2)cc1 | 0.2% | 4.4% | -1.5% | -83.2*
CCn1cc(CNC(=S)Nc2cccc3ccccc23)cn1 | · | 6.31µM* | ? | ·
CC1(C)S[C@@H]2[C@H](C(=O)O)N=C(Cc3ccccc3)N2[C@H]1C(=O)O | -4.2% | 0.5%[13.5 µM] | · | ·
SMILES | HPGD inh | ALDH1A1 block | JMJD2E inh | PNC assembly inh
C=CCN1C(c2cccc(C(F)(F)F)c2)=CS/C1=C(/C#N)c1nnc(N2CCOCC2)n1-c1ccccc1 | -9.0% | 14.1µM* | -1.4% | 22.9
Cc1sc2nc(CSc3nnnn3-c3ccc(Cl)cc3)[nH]c(=O)c2c1C | -14.7% | ? | ? | -16.4
Cn1ccnc1Sc1ccccc1[N+](=O)[O-] | · | -4.6% | -12.4% | ·
COc1cccc(C(=O)N/N=c2\oc3c(OC)cccc3cc2C(=O)NCc2ccccc2)c1 | -2.2% | 0.316µM* | -0.7% | 18.9
CC(C)CC(NC(N)=O)C(=O)OCC(=O)N(Cc1ccccc1)Cc1ccccc1 (configuration not stated) | · | 7.7% | -3.9% | ·
Cn1c(-c2ccccc2)c(C(=O)CCl)c2ccccc21 | · | 3.98µM* | -26.2% | ·
